# Values without a mark were called inactive. Inconclusive results are not listed. A call without a number means that no potency is given here. Active and inactive are the calls of the source. The call rests on the fitted dose curve; in most records, active means well fitted curve in the direction sought with a large enough effect in the repeat runs; inconclusive means weak or mixed curves; inactive means no such curve, though single readings can be large; an effect the other way counts as inactive or inconclusive.
# Experiments:
# [1] = qHTS RealTime-Glo MT Cell Viability Assay in HepG2 cells - 40 hour (AID 1224870); further: nearly all actives have a fitted effect of over 50% in size
# Method in brief: (§1)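 HepG2 cells mixed with RealTime-Glo MT reagents (NanoLuc plus cell-permeant prosubstrate) were seeded at 600 cells/well, incubated 5 h at 37 C/5% CO2, then pinned with compounds in DMSO; nonlytic luminescence tracked viability during 40 h treatment.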
# [2] = A CellTox Green Cytotoxicity Assay to monitor cytotoxicity in HEK293 cells - 40 hour (AID 1224871); further: nearly all actives have a fitted effect of over 45% in size
# Method in brief: (§2)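 Seeding of HEK293 cells together with cytotoxicity dye preceded a 5 h incubation at 37 C/5% CO2. Test compounds in DMSO were then added and fluorescence monitored across 40 h.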
# [3] = qHTS RealTime-Glo MT Cell Viability Assay in HEK293 cells - 16 hour (AID 1224872); further: top concentration of the series differs between compounds; nearly all actives have a fitted effect of over 50% in size
# Method in brief: (§3)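 HEK293 cells seeded with NanoLuc/prosubstrate reagent, rested 5 h at 37 C, then dosed and kept at 37 C up to 40 h. Nonlytic real-time luminescence from viable cells read at 0, 8, 16, 24, 32 and 40 h.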
# [4] = qHTS RealTime-Glo MT Cell Viability Assay in HepG2 cells - 8 hour (AID 1224873); further: nearly all actives have a fitted effect of over 55% in size
# Method in brief: as §1
# [5] = qHTS RealTime-Glo MT Cell Viability Assay in HEK293 cells - 40 hour (AID 1224874); details: RealTime-Glo luminescence; max response: active compounds read low; further: nearly all actives have a fitted effect of over 50% in size
# Method in brief: (§4)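 Tox21 screen in HEK293 using RealTime-Glo MT chemistry, with cells and reagent co-dispensed. Luminescence proportional to viable cell number was captured at intervals during 40 h compound exposure at 37 C.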
# [6] = A CellTox Green Cytotoxicity Assay to monitor cytotoxicity in HEK293 cells - 24 hour (AID 1224875); further: series mostly up to about 77 µM; nearly all actives have a fitted effect of over 45% in size
# Method in brief: as §2
# [7] = A CellTox Green Cytotoxicity Assay to monitor cytotoxicity in HepG2 cells - 16 hour (AID 1224876); further: nearly all actives have a fitted effect of over 45% in size; further: potency means the concentration at half of the fitted maximal effect
# Method in brief: (§5)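 Nonlytic assay: viable cells exclude the dye, so fluorescence scales with cell death. HepG2 at 600 cells/well, compounds added after 5 h, signal read across 40 h.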
# [8] = qHTS RealTime-Glo MT Cell Viability Assay in HepG2 cells - 32 hour (AID 1224877); further: nearly all actives have a fitted effect of over 55% in size
# Method in brief: (§6)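 HepG2 cells (600/well) were dispensed with RealTime-Glo reagents, incubated 5 h at 37 °C, then treated with compounds in DMSO for up to 40 h. Nonlytic NanoLuc luminescence reflecting viable cells was read at each stated time point.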
# [9] = A CellTox Green Cytotoxicity Assay to monitor cytotoxicity in HepG2 cells - 24 hour (AID 1224878); further: nearly all actives have a fitted effect of over 45% in size; further: potency means the concentration at half of the fitted maximal effect
# Method in brief: as §5
# [10] = qHTS RealTime-Glo MT Cell Viability Assay in HEK293 cells - 0 hour (AID 1224880)
# Method in brief: as §4
# [11] = A CellTox Green Cytotoxicity Assay to monitor cytotoxicity in HEK293 cells - 32 hour (AID 1224881); further: nearly all actives have a fitted effect of over 40% in size
# Method in brief: as §2
# [12] = A CellTox Green Cytotoxicity Assay to monitor cytotoxicity in HepG2 cells - 0 hour (AID 1224882); further: nearly all actives have a fitted effect of over 35% in size
# Method in brief: as §5
# [13] = A CellTox Green Cytotoxicity Assay to monitor cytotoxicity in HepG2 cells - 32 hour (AID 1224883); further: nearly all actives have a fitted effect of over 50% in size
# Method in brief: as §5
# [14] = A CellTox Green Cytotoxicity Assay to monitor cytotoxicity in HEK293 cells - 8 hour (AID 1224884); further: nearly all actives have a fitted effect of over 35% in size
# Method in brief: as §2
# [15] = qHTS RealTime-Glo MT Cell Viability Assay in HepG2 cells - 16 hour (AID 1224885); further: nearly all actives have a fitted effect of over 50% in size
# Method in brief: as §6
# [16] = qHTS RealTime-Glo MT Cell Viability Assay in HEK293 cells - 24 hour (AID 1224886)
# Method in brief: as §3
# [17] = A CellTox Green Cytotoxicity Assay to monitor cytotoxicity in HEK293 cells - 16 hour (AID 1224888); further: nearly all actives have a fitted effect of over 35% in size
# Method in brief: as §2
# [18] = qHTS RealTime-Glo MT Cell Viability Assay in HepG2 cells - 0 hour (AID 1224889); further: nearly all actives have a fitted effect of over 50% in size
# Method in brief: as §6
# [19] = A CellTox Green Cytotoxicity Assay to monitor cytotoxicity in HepG2 cells - 40 hour (AID 1224879); further: nearly all actives have a fitted effect of over 40% in size
# Method in brief: as §5
# [20] = qHTS RealTime-Glo MT Cell Viability Assay in HEK293 cells - 8 hour (AID 1224887)
# Method in brief: as §4
compound,measurement,setting,value
CC(=O)OC(C)C[N+](C)(C)C (configuration not stated),Potency,[1],inactive
same,Potency,[2],inactive
same,Potency,[3],inactive
same,Potency,[4],inactive
same,max response,[5],-1.13%
same,Potency,[6],inactive
same,Potency,[7],inactive
same,Potency,[8],inactive
same,Potency,[9],inactive
same,Potency,[10],inactive
same,Potency,[11],inactive
same,Potency,[12],inactive
same,Potency,[13],inactive
same,Potency,[14],inactive
same,Potency,[15],inactive
same,Potency,[16],inactive
same,Potency,[17],inactive
same,Potency,[18],inactive
CCCCCCCCCCCCCOC(=O)CCSCCC(=O)OCCCCCCCCCCCCC,"activity change, negative = cytotoxic",[1],6.27% [at 15.8 µM]
same,cytotoxicity increase,[2],7.8% [at 15.8 µM]
same,"activity change, negative = cytotoxicity",[3],-1.74% [at 15.8 µM]
same,"viability change, negative = cytotoxic",[4],-12% [at 15.8 µM]
same,max response,[5],-0.06%
same,activity change,[6],"16% [at 15.8 µM, active compounds read high]"
same,cytotoxicity increase,[7],-0.0072% [at 15.8 µM]
same,cytotoxicity increase,[19],-4.11% [at 15.8 µM]
same,"activity change, negative = cytotoxicity",[10],-5.28% [at 15.8 µM]
same,cytotoxicity increase,[11],13.9% [at 15.8 µM]
same,cytotoxicity increase,[13],-0.352% [at 15.8 µM]
same,cytotoxicity increase,[14],12.5% [at 15.8 µM]
same,"activity change, negative = cytotoxicity",[16],-2.9% [at 15.8 µM]
same,"activity change, negative = cytotoxicity",[20],-5.3% [at 15.8 µM]
same,activity change,[17],"17.2% [at 15.8 µM, active compounds read high]"
same,"activity change, negative = cytotoxicity",[18],-15% [at 15.8 µM]
Cc1ccc(N(CC2=NCCN2)c2cccc(O)c2)cc1,Potency,[1],inactive
same,Potency,[2],inactive
same,Potency,[3],inactive
same,Potency,[4],inactive
same,max response,[5],-23.3%
same,Potency,[6],inactive
same,Potency,[7],inactive
same,Potency,[8],inactive
same,Potency,[9],inactive
same,Potency,[19],inactive
same,Potency,[10],inactive
same,Potency,[11],inactive
same,Potency,[13],inactive
same,Potency,[14],inactive
same,Potency,[16],inactive
same,Potency,[20],inactive
same,Potency,[17],inactive
same,Potency,[18],inactive
CC(=O)OCC1=C(C(=O)O)N2C(=O)[C@@H](NC(=O)CSc3ccncc3)[C@H]2SC1,Potency,[1],inactive
same,Potency,[2],inactive
same,Potency,[3],inactive
same,Potency,[4],inactive
same,max response,[5],5.21%
same,Potency,[6],inactive
same,Potency,[7],inactive
same,Potency,[8],inactive
same,Potency,[19],inactive
same,Potency,[10],inactive
same,Potency,[11],inactive
same,Potency,[12],inactive
same,Potency,[13],inactive
same,Potency,[14],inactive
same,Potency,[15],inactive
same,Potency,[16],inactive
same,Potency,[17],inactive
same,Potency,[18],inactive
COC(=O)c1sccc1S(N)(=O)=O,Potency,[1],inactive
same,Potency,[2],inactive
same,Potency,[3],inactive
same,Potency,[4],inactive
same,max response,[5],-18.1%
same,Potency,[6],inactive
same,Potency,[7],inactive
same,Potency,[8],inactive
same,Potency,[9],inactive
same,Potency,[10],inactive
same,Potency,[11],inactive
same,Potency,[12],inactive
same,Potency,[14],inactive
same,Potency,[15],inactive
same,Potency,[16],inactive
same,Potency,[20],inactive
same,Potency,[17],inactive
same,Potency,[18],inactive
COC1CCC=CO1 (configuration not stated),Potency,[1],inactive
same,Potency,[2],inactive
same,Potency,[3],inactive
same,Potency,[4],inactive
same,max response,[5],9.69%
same,Potency,[6],inactive
same,Potency,[7],inactive
same,Potency,[8],inactive
same,Potency,[9],inactive
same,Potency,[19],inactive
same,Potency,[10],inactive
same,Potency,[11],inactive
same,Potency,[12],inactive
same,Potency,[14],inactive
same,Potency,[16],inactive
same,Potency,[17],inactive
same,Potency,[18],inactive
Cc1cn([C@H]2C[C@H](F)[C@@H](CO)O2)c(=O)[nH]c1=O,Potency,[1],inactive
same,Potency,[2],inactive
same,Potency,[3],inactive
same,Potency,[4],inactive
same,max response,[5],16.7%
same,Potency,[6],inactive
same,Potency,[7],inactive
same,Potency,[8],inactive
same,Potency,[19],inactive
same,Potency,[10],inactive
same,Potency,[11],inactive
same,Potency,[12],inactive
same,Potency,[13],inactive
same,Potency,[14],inactive
same,Potency,[15],inactive
same,Potency,[16],inactive
same,Potency,[20],inactive
same,Potency,[17],inactive
same,Potency,[18],inactive
Cc1ccc(NC(=O)N(C)C)cc1NC(=O)N(C)C,Potency,[1],inactive
same,Potency,[2],inactive
same,Potency,[3],inactive
same,Potency,[4],inactive
same,max response,[5],-1.73%
same,Potency,[6],inactive
same,Potency,[7],inactive
same,Potency,[8],inactive
same,Potency,[9],inactive
same,Potency,[19],inactive
same,Potency,[10],inactive
same,Potency,[11],inactive
same,Potency,[13],inactive
same,Potency,[14],inactive
same,Potency,[15],inactive
same,Potency,[16],inactive
same,Potency,[20],inactive
same,Potency,[17],inactive
same,Potency,[18],inactive
CC(=O)C(=O)CC(C)C,Potency,[1],inactive
same,Potency,[2],inactive
same,Potency,[3],inactive
same,Potency,[4],inactive
same,max response,[5],9.63%
same,Potency,[6],inactive
same,Potency,[7],inactive
same,Potency,[8],inactive
same,Potency,[19],inactive
same,Potency,[10],inactive
same,Potency,[11],inactive
same,Potency,[12],inactive
same,Potency,[13],inactive
same,Potency,[14],inactive
same,Potency,[15],inactive
same,Potency,[16],inactive
same,Potency,[20],inactive
same,Potency,[17],inactive
same,Potency,[18],inactive
Cc1ccc2c(c1)CCCN2,Potency,[1],inactive
same,Potency,[2],inactive
same,Potency,[3],inactive
same,Potency,[4],inactive
same,max response,[5],1.39%
same,Potency,[6],inactive
same,Potency,[7],inactive
same,Potency,[8],inactive
same,Potency,[19],inactive
same,Potency,[10],inactive
same,Potency,[11],inactive
same,Potency,[12],inactive
same,Potency,[13],inactive
same,Potency,[14],inactive
same,Potency,[15],inactive
same,Potency,[16],inactive
same,Potency,[17],inactive
same,Potency,[18],inactive
O=NN(CCCl)C(=O)NCCCl,Potency,[1],inactive
same,Potency,[2],inactive
same,Potency,[3],inactive
same,Potency,[4],inactive
same,max response,[5],8.5%
same,Potency,[6],inactive
same,Potency,[7],4.77 µM (active)
same,Potency,[8],inactive
same,Potency,[9],4.77 µM (active)
same,Potency,[10],inactive
same,Potency,[11],inactive
same,Potency,[14],inactive
same,Potency,[15],inactive
same,Potency,[16],inactive
same,Potency,[20],inactive
same,Potency,[17],inactive
same,Potency,[18],inactive
COc1ccc(C2C(=O)c3ccccc3C2=O)cc1,Potency,[1],inactive
same,Potency,[2],inactive
same,Potency,[3],inactive
same,Potency,[4],inactive
same,max response,[5],4.61%
same,Potency,[6],inactive
same,Potency,[7],inactive
same,Potency,[19],inactive
same,Potency,[10],inactive
same,Potency,[11],inactive
same,Potency,[12],inactive
same,Potency,[13],inactive
same,Potency,[14],inactive
same,Potency,[15],inactive
same,Potency,[16],inactive
same,Potency,[20],inactive
same,Potency,[17],inactive
same,Potency,[18],inactive
CC(CO)(CO)C(=O)O,Potency,[1],inactive
same,Potency,[2],inactive
same,Potency,[3],inactive
same,Potency,[4],inactive
same,max response,[5],0.0251%
same,Potency,[6],inactive
same,Potency,[7],inactive
same,Potency,[9],inactive
same,Potency,[19],inactive
same,Potency,[10],inactive
same,Potency,[11],inactive
same,Potency,[12],inactive
same,Potency,[13],inactive
same,Potency,[15],inactive
same,Potency,[16],inactive
same,Potency,[20],inactive
same,Potency,[17],inactive
same,Potency,[18],inactive
O=C(O)CO,Potency,[1],inactive
same,Potency,[2],inactive
same,Potency,[3],inactive
same,Potency,[4],inactive
same,max response,[5],8.33%
same,Potency,[6],inactive
same,Potency,[7],inactive
same,Potency,[10],inactive
same,Potency,[11],inactive
same,Potency,[12],inactive
same,Potency,[15],inactive
same,Potency,[16],inactive
same,Potency,[17],inactive
same,Potency,[18],inactive

# — PubChem BioAssay (Tox21)
